Assay outcomes as filed in PubChem BioAssay.
SARS PLP yeast = blocks SARS-CoV papain-like protease in a yeast assay; Potency, µM (series often up to 32.9 µM), for inactives: at the highest dose activity, positive = growth rescue, usual class: activators; S. cerevisiae expressing SARS-CoV PLpro, growth rescue; AID 485353; hit rate 0.19% among 330,000; calls by dose curve; further: 0% is about no effect; nearly all actives have a fitted effect of over 55% in size
Pf growth 96h = P. falciparum growth inhibition at 96 hours; P. falciparum luciferase reporter growth, 96 h; Potency, µM (top dose mostly 28.7 µM), inactives show at the top dose activity change, negative = inhibition, usual class: inhibitors; hit rate 6.9% among 320,000; AID 504834; further: on the % scale 0 is the no-effect control and ±100 the full control effect
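Luminescence readout: decreased luciferase signal marks inhibited growth of reporter-expressing P. falciparum in infected red cells (2% hematocrit, 0.05% parasitemia final), exposed to compound two generations (96 h, 37 C, 5% CO2).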
NS1 inh = blocks influenza NS1 protein function | AID 2326 | hit rate 0.4% among 270,000 | Potency, µM (top dose mostly 46.1 µM), for the others: at the top dose activity, positive = more growth; calls by dose curve; further: actives are rising curves; nearly all actives have a fitted effect of over 50% in size
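A cell-based growth assay was used: compounds that relieve NS1-induced slow growth of budding yeast raise OD600. Assay medium was yeast nitrogen base with ammonium sulphate and -URA supplement, pH 6.0, with 2% galactose.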
Pf growth 48h = P. falciparum growth inhibition at 48 hours (one generation); hit rate 5.9% among 310,000; AID 504832; P. falciparum luciferase growth in erythrocytes, 48 h; Potency, µM (top dose mostly 28.7 µM), inactives show at the highest dose activity change, negative = inhibition, hits mostly inhibitors; further: on the % scale 0 is the no-effect control and ±100 the full control effect
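First compound was added to culture medium, then infected red cells at 0.1% parasitemia and 2% hematocrit (final). After incubation at 37 C under 5% CO2, luciferase detection reagent was dispensed and light output recorded.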
* hit, by the source's call; ? = inconclusive; . = no result shown; [ ] = remark or other dose. The list is not random: actives were taken first. Their share in the collection is about 10%. Unless noted, the call rests on the fitted dose curve; in most records, active means well fitted inhibition curve with a large enough effect; inconclusive means small, poorly fitted or top-dose-only effect, or another doubt; inactive means no such curve, though single readings can be large or run the other way. Potency means the concentration at half of the fitted maximal effect.

SMILES | SARS PLP yeast | Pf growth 96h | NS1 inh | Pf growth 48h
Cc1sc(NC(=O)Cc2ccc3c(c2)OCO3)nc1-c1ccc2c(c1)CCN2C(=O)c1ccccc1F | 7% | -1% | 22% | -14%
Cc1ccc(C)n1-c1ccc(C(=O)Nc2ccccc2F)cc1 | -2% | -65% | . | -31%
CCN(CC)c1nc(Oc2ccc(C(=O)NN)cc2)nc(Oc2ccc(C(=O)NN)cc2)n1 | -1% | 9.3µM* | ? | 9.3µM*
COc1ccc(C(CCN2CCOCC2)c2c(O)cc(OC)cc2OC)cc1 (stereo not drawn) | 4% | 3.3µM* | 0% | 3.7µM*
COc1ccc(N2C(=O)CSC(c3ccccc3)C2=O)cc1 (stereo not drawn) | 2% | 1% | -2% | 14%
Cc1ccc(-c2cc(C(=O)NCc3cnn(C)c3)c3cc(Br)ccc3n2)cc1 | -19% | -3% | 1% | ?
C[C@@H](C(=O)O)c1ccc(C(=O)c2cccs2)cc1 | . | -1%[12.8 µM] | . | 3%[12.8 µM]
COc1cccc(/C=C2\SC(=S)N(CCCC(=O)N3CCCC3)C2=O)c1 | 0% | 4.1µM* | -20% | 13µM*
CC(C)C(=O)Nc1ccc(N2CCCC2)cc1 | 6% | 4.1µM* | 14% | .
CC(Sc1ccccc1)C(=O)NCC1COc2ccccc2O1 (stereo not drawn) | 3% | 28% | . | 1%
COC(=O)[C@@]12CCCN1[C@H](c1ccc(-c3ccccc3)c(OC)c1)[C@H]1C(=O)N(C)C(=O)[C@H]12 | -21% | . | . | .
Cn1c(=O)c2c(-c3ccccc3F)c3c(nc2n(C)c1=O)-c1ccccc1C3O (stereo not drawn) | 4% | 0.23µM* | -4% | -21%
CN1C/C(=C/c2ccncc2)C(=O)/C(=C/c2ccncc2)C1 | -7% | ? | -14% | 2.6µM*
C#CCOCCOCCOCCNc1nc(N2CCN(C(=O)[C@H](CCCCN)n3cc(CCCC)nn3)CC2)nc(N2CCN(C(=O)[C@H](CCCCN)n3cc(CCC(=O)O)nn3)CC2)n1 | -1% | 61% | . | ?
CC1=Nc2ccc(Br)cc2C(c2ccccc2)N1CC(=O)NN (stereo not drawn) | 15% | 8% | . | ?
O=C1c2ccccc2C(Nc2ccc(S(=O)(=O)N3CCCCC3)cc2)N1c1ccccn1 (stereo not drawn) | -23% | ? | -41% | ?
O=C1CCCC2=C1C(c1ccccc1O)C1=C(CCCC1=O)O2 | ? | 8.3µM* | -1% | .
CC(C)c1ccc(/C=C/C(=O)Nc2nc3ccc([N+](=O)[O-])cc3s2)cc1 | -1% | 2.3µM* | ? | ?
CCOC(=O)Cc1csc(NC(=O)c2ccc3ccccc3n2)n1 | -4% | 43% | -10% | 8%
Cc1oc(CSCCSCc2cc(C(=O)O)c(C)o2)cc1C(=O)O | -4% | 15µM* | ? | 7%
Cc1ccc(C(=O)NCC(=O)N(C)CC(=O)Nc2ccccc2Br)s1 | 11% | 29% | . | 0%
CCOC(=O)C1CCCN(S(=O)(=O)CCNC(=O)c2ccc3c(c2)OCO3)C1 (stereo not drawn) | -5% | -23% | . | ?
CNC(=O)N(C1=NCC(C)(C)S1)c1ccc(F)c(Cl)c1 | 8% | 7.4µM* | -89% | .
CCC(C)NC(=O)c1c(N)n(CC2CCCO2)c2nc3ccccc3nc12 (stereo not drawn) | -16% | 13µM* | -54% | 12µM*
c1ccc2c(c1)NC1(CCCCC1)n1c-2nc2ccccc21 | -3% | 2% | -40% | .
SMILES | SARS PLP yeast | Pf growth 96h | NS1 inh | Pf growth 48h
Cc1ccc(O)c(CN2CCN(c3ccccc3)CC2)c1 | -1% | 90% | -6% | 2.6µM*
CC1CCN(CCCNC(=O)c2ccc(Cn3c(=S)[nH]c4ccc(Br)cc4c3=O)cc2)CC1 | -1% | 16% | . | 13µM*
CCN(CCNC(=O)CN(C)S(=O)(=O)c1cccc2nsnc12)c1ccccc1 | -6% | 12µM* | -3% | .
CCCNC(=O)N1[C@H]2CC[C@@H]1C(C(=O)OC)=C(c1ccc(Cl)c(C(F)(F)F)c1)C2 | -1% | ? | . | ?
CCC(NC(=O)Nc1nnc(C(F)(F)F)s1)(C(F)(F)F)C(F)(F)F | -39% | -44% | -238% | 1.7µM*
COc1cc(OC)cc(C(=O)N2CCN(C(=O)c3cccnc3)CC2)c1 | 7% | 15µM* | -4% | ?
CC(C)Cc1nc2oc3c(N4CCN(CCO)CC4)ncnc3c2c2c1CCCC2 | 4% | ? | -51% | ?
CC(=O)OC1CN2CCC1CC2 (stereo not drawn) | . | 4.8µM* | . | -5%
COc1ccc(CCNC2=CC(=O)N(c3ccc(F)cc3)C2=O)cc1 | -1% | 3.3µM* | . | 1%
CCOC(=O)c1ccc(S(=O)(=O)N2CCN(c3ccccn3)CC2)cc1 | . | -14% | 5% | -11%
COc1cc2c(c(OC)c1OC)-c1ccc(NC(=O)c3ccccc3)c(=O)cc1[C@@H](NC(C)=O)CC2 | -4% | ? | 5% | 9.3µM*
CCOCCn1ccc2c(OCC(=O)Nc3cc(OC)ccc3OC)cccc2c1=O | -4% | ? | . | ?
CCN1CCN(c2ccc(NC(=O)c3ccc(Cl)c(S(=O)(=O)N4CCCC4)c3)cc2)CC1 | 1% | ? | . | 10µM*
O=C(NCCc1ccccn1)c1n[nH]c(=O)c2ccccc12 | 1% | 13µM* | -11% | 25%
O=C(C(Sc1ccccc1)c1ccccc1)N1CCN(c2ccccc2)CC1 (stereo not drawn) | -21% | ? | -3% | ?
COc1cc(C(C)=O)ccc1OCC(=O)c1cc(C)n(C2CC2)c1C | -4% | 12µM* | -64% | ?
COc1ccc(C(=O)C/C(=C\C(=O)c2ccc(C)cc2)c2ccccc2)cc1 | -5% | 10µM* | 13% | ?
COC(=O)C1=C(C)NC(=O)CC1c1cc2c(cc1Br)OCO2 (stereo not drawn) | -5% | -19% | -15% | ?
CCOC(=O)N1CCN(c2c(NCc3cccs3)c(=O)c2=O)CC1 | 0% | 12µM* | -4% | .
Cc1ccc2nc(CSc3nnc(-c4ccncc4)n3C)cc(=O)n2c1 | -2% | -28% | . | -4%
CCCCc1ncc(CN2CCCC(C(=O)c3ccc(SC)cc3)C2)[nH]1 (stereo not drawn) | -2% | 25%[5.75 µM] | 2% | 9.3µM*
CCc1noc(C)c1C(=O)Nc1ccc(S(=O)(=O)N2CCCCC2)cc1 | -1% | ? | . | ?
COC(=O)c1ccc(NC(=O)CN2CCN(CC#N)CC2)cc1 | 0% | -28% | -1% | -14%
CCCCCNc1nc2sc3c(c2c(=O)n1-c1cccc(Cl)c1)CCN(C)C3 | 0% | 0.17µM* | 9% | 1.5µM*
CC(C)NC(=O)CCCN1C(=O)c2ccccc2Sc2ncccc21 | 1% | 0.26µM* | -2% | 12%
Cc1cc(NC(=O)CSc2nccn2C)no1 | 0% | 16%[5.75 µM] | . | 13%
CCCCCn1c(CCNC(=O)c2cccs2)nc2ccccc21 | -8% | -19% | -50% | ?
O=C(C1=C[C@H](c2ccc(C(F)(F)F)cc2)C[C@H](OCc2ccc(CO)cc2)O1)N1CCCCCCC1 | -1% | 9.3µM* | -4% | ?
CCOC(=O)CSc1nc(NCc2ccco2)c2ccccc2n1 | -8% | 5% | -6% | -2%
